Laboratory results: paper PMC10726135, “HNF4α isoforms regulate the circadian balance between carbohydrate and lipid metabolism in the liver”
The full ranking holds about 18,000 sequences; the median of “log2 normalized intensity” is about 0.36, and the highest 2% start at about 7.3. What follows is part of a selection rich in the highest values, with near analogues and random picks from the rest.

Target: T1, HNF4alpha8 (COS-7 nuclear extract) (Homo sapiens, UniProt P41235-5 1-452)
T1 sequence: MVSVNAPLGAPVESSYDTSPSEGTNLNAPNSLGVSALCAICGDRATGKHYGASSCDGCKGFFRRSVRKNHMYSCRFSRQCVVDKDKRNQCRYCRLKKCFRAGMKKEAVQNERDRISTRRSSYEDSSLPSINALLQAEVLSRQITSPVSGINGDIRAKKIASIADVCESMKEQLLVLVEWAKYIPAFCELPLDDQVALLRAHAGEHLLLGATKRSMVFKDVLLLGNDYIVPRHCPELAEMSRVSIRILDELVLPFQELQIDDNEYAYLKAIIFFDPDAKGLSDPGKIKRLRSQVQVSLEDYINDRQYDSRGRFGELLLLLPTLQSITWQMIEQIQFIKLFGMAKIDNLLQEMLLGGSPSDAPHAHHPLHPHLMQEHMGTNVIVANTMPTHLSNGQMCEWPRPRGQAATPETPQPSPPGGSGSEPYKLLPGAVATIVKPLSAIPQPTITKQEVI
Assay: protein-binding microarray; COS-7 nuclear extract on double-stranded Agilent 4x180k PBM; binding buffer, salt, pH and temperature not given in the material; high values mean tight binding
Details: chain copies: 2; label: 3' end of strand 1 on the slide; dsDNA, one strand shown
Outline: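 COS-7 cells were transiently transfected by CaPO4 with an expression vector for a human HNF4α isoform, and nuclear extracts were prepared from them. The extracts were applied to a custom Agilent SurePrint G3 4x180k array of double-stranded ~60-nt oligonucleotides, with ~44,000 test sequences spotted in quadruplicate. An Agilent G2565CA scanner imaged bound HNF4α at 2-µm resolution. Binding signal is the background-corrected, normalized gProcessedSignal from Agilent software.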

Sequence	binding signal
AGGCCCTCGGCATCATGCCCTTTGGCCCCCGCCTAGGGAGATTAGAGTATCGGTCGA	7.71 log2 normalized intensity
GGGTTAGGCCTTTAGAGGATTTACTTATACGCCTAGGGAGATTAGAGTATCGGTCGA	0.821 log2 normalized intensity
CCCTTGGAATGTGACCTTAGACCCCTGAATGCCTAGGGAGATTAGAGTATCGGTCGA	6.49 log2 normalized intensity
CTGCTTTTGGAATTTGACCTCATTTGCTCCGCCTAGGGAGATTAGAGTATCGGTCGA	6.52 log2 normalized intensity
GGTCAGCAATGTGGACTTTGTCCTGTGGGCGCCTAGGGAGATTAGAGTATCGGTCGA	8.67 log2 normalized intensity
AGGTTCCTCGCCTATGGTATGTATGGAATGGCCTAGGGAGATTAGAGTATCGGTCGA	2.2 log2 normalized intensity
TGACCTTTGCATTCTTACCCAAGCCCCAAAGCCTAGGGAGATTAGAGTATCGGTCGA	4.12 log2 normalized intensity
ACCAGCAATTTTCAGGGTTAAAAGTTCTGCGCCTAGGGAGATTAGAGTATCGGTCGA	1.05 log2 normalized intensity
TTCCTGAAGATCGCAGACTTTGGACTCTGCGCCTAGGGAGATTAGAGTATCGGTCGA	8.57 log2 normalized intensity
ACTTTGCCCTTTTTTTCTCTCCCCTTTTAAGCCTAGGGAGATTAGAGTATCGGTCGA	2.63 log2 normalized intensity
CCCCTCAGTTTTTCTCTTTTGACCTTTGGAGCCTAGGGAGATTAGAGTATCGGTCGA	9.54 log2 normalized intensity
TAAGCTACTGAAAATGACCTTTGTTCCCTGGCCTAGGGAGATTAGAGTATCGGTCGA	9.03 log2 normalized intensity
CTTCTTTGAAAGTTTGGTGGACTTTGGCCGGCCTAGGGAGATTAGAGTATCGGTCGA	10.1 log2 normalized intensity
GTGTGACCTTTGCCTTCTTGACATCTCTCTGCCTAGGGAGATTAGAGTATCGGTCGA	5.21 log2 normalized intensity
GTGGACTTTGTCCTGTGGGCTGTAAAAATCGCCTAGGGAGATTAGAGTATCGGTCGA	5.73 log2 normalized intensity
TGTTTGCACTGAGGAATGGAAGGACCTTGGGCCTAGGGAGATTAGAGTATCGGTCGA	2.07 log2 normalized intensity
TCAGCCTTCTCCGCGGCGGGCCCTCGACCTGCCTAGGGAGATTAGAGTATCGGTCGA	0.757 log2 normalized intensity
ATCCACCCATCCAAAGGTCAGCAATCTCAAGCCTAGGGAGATTAGAGTATCGGTCGA	3.45 log2 normalized intensity
CCTGAAGGGTGTTGTGGAATGTGCTTGGACGCCTAGGGAGATTAGAGTATCGGTCGA	2.16 log2 normalized intensity
ATAGCGCCCACACTGCCCATCCCCACTGAAGCCTAGGGAGATTAGAGTATCGGTCGA	3.12 log2 normalized intensity
ACTTTGCCTTTTGGCTAAAGTCCAAATTCCGCCTAGGGAGATTAGAGTATCGGTCGA	6.01 log2 normalized intensity
GACTTTGGTTGGATTTCTTGGCTTCTCTTGGCCTAGGGAGATTAGAGTATCGGTCGA	0.989 log2 normalized intensity
AGCTGGACTTTGAACTTCATGTGTGGTGCAGCCTAGGGAGATTAGAGTATCGGTCGA	6.95 log2 normalized intensity

Sequence	binding signal
GTTAGAACAAAGTCCAAATTCCTAACTATGGCCTAGGGAGATTAGAGTATCGGTCGA	4.38 log2 normalized intensity
GTGCTCCCTCCCCCTGCATGAACCTTTGCTGCCTAGGGAGATTAGAGTATCGGTCGA	3.72 log2 normalized intensity
TTTGCTCACTGTAACCTTTGCCCCCCAAGTGCCTAGGGAGATTAGAGTATCGGTCGA	9.22 log2 normalized intensity
TGGGCCAGGTATTTGGACTTTTTGTAGTTTGCCTAGGGAGATTAGAGTATCGGTCGA	3.34 log2 normalized intensity
CAATCCTGGAGAAGGAGCACCAATGACCTTGCCTAGGGAGATTAGAGTATCGGTCGA	4.02 log2 normalized intensity
TAGGTTTGTGAGTCCAAAGGTCAGCCGGGGGCCTAGGGAGATTAGAGTATCGGTCGA	8.36 log2 normalized intensity
CCCAAGATGGATTGGGTCCACACATTCCTAGCCTAGGGAGATTAGAGTATCGGTCGA	0.829 log2 normalized intensity
TAACTTACAGTGCACTTTGACCGCTCATTTGCCTAGGGAGATTAGAGTATCGGTCGA	6.77 log2 normalized intensity
CCAACAGGTGAAGACATGCTGGTGTGTGATGCCTAGGGAGATTAGAGTATCGGTCGA	0.875 log2 normalized intensity
AGTCCAAAGGTCAGCCGGGGAAGGTGCAGGGCCTAGGGAGATTAGAGTATCGGTCGA	5.55 log2 normalized intensity
AAGTCCAAAGTTCTTGGCCAGGCATGGAGAGCCTAGGGAGATTAGAGTATCGGTCGA	2.75 log2 normalized intensity
CCCTTTAGTGCCTGGATCTTGGAACAGGTCGCCTAGGGAGATTAGAGTATCGGTCGA	1.97 log2 normalized intensity
TGACAACTGAATGTGACCTTTTGGACCACAGCCTAGGGAGATTAGAGTATCGGTCGA	7.4 log2 normalized intensity
GGATAATGTGCCCTTTGTACCTGGGGCAAAGCCTAGGGAGATTAGAGTATCGGTCGA	5.83 log2 normalized intensity
TCAGATAGCTTTAGCCGGACTTTGTCCTTTGCCTAGGGAGATTAGAGTATCGGTCGA	8.54 log2 normalized intensity
CACATACACCTGCGTGTACTAAGGTCTTAAGCCTAGGGAGATTAGAGTATCGGTCGA	1.24 log2 normalized intensity
CTAGGCTCCAGGGCACTGCCCTTTGGAACCGCCTAGGGAGATTAGAGTATCGGTCGA	7.42 log2 normalized intensity
AAATCCCCGCCTTTGACACAGGCGACCTTCGCCTAGGGAGATTAGAGTATCGGTCGA	4.58 log2 normalized intensity
GTCAGAGTGCTGCATGCAAAAAGGCTGACCGCCTAGGGAGATTAGAGTATCGGTCGA	1.75 log2 normalized intensity
CCCTTTGACCTCTGCTTCCTGCTACAGAGCGCCTAGGGAGATTAGAGTATCGGTCGA	2.76 log2 normalized intensity
CCCTGAGTAGTTCTTCTGGTTAGTTTTTCAGCCTAGGGAGATTAGAGTATCGGTCGA	1.66 log2 normalized intensity
AGTTTGCCACGGTCAGCAATGTGGACTTTGGCCTAGGGAGATTAGAGTATCGGTCGA	6.83 log2 normalized intensity
GCTTGAGCGAGACAGCGGGTGTTTCTGGGAGCCTAGGGAGATTAGAGTATCGGTCGA	0.72 log2 normalized intensity

Sequence	binding signal
CCTGTCTGACAGGATGAATTTATTGCCCTCGCCTAGGGAGATTAGAGTATCGGTCGA	3.21 log2 normalized intensity
CTGCCCTTTGGAACCTGCCCTCTGTCCCATGCCTAGGGAGATTAGAGTATCGGTCGA	4.63 log2 normalized intensity
TTGCACTGTGCTTTGTTTACTTAACCTTTGGCCTAGGGAGATTAGAGTATCGGTCGA	4.5 log2 normalized intensity
TAACTCCTTTGTGTGAATCGACCTTTAGCAGCCTAGGGAGATTAGAGTATCGGTCGA	6.42 log2 normalized intensity
TGGACTTTGATCCTGATGACTGCAGAGCTTGCCTAGGGAGATTAGAGTATCGGTCGA	6.16 log2 normalized intensity
ATGGAAGGACCTTGGACTGAAGACTGGAACGCCTAGGGAGATTAGAGTATCGGTCGA	3.17 log2 normalized intensity
ACTGACCTTTGAGAGTCAACACTGAAATAGGCCTAGGGAGATTAGAGTATCGGTCGA	2.06 log2 normalized intensity
TTTCTGTCCAGAGTTTAAATGACCTCTGCCGCCTAGGGAGATTAGAGTATCGGTCGA	4.72 log2 normalized intensity
CCCCACTGTAGTAAGGGAGTGTGGGGTGGTGCCTAGGGAGATTAGAGTATCGGTCGA	-0.92 log2 normalized intensity
ACTGAATGTGACCTTTTGGACCACAGAGTGGCCTAGGGAGATTAGAGTATCGGTCGA	5.97 log2 normalized intensity
GCTGATGCAGAGGGTGCAAAGTTTTTAAAGGCCTAGGGAGATTAGAGTATCGGTCGA	1.28 log2 normalized intensity
AGAATGTGGTTCTTTTCATTAAATATTTAAGCCTAGGGAGATTAGAGTATCGGTCGA	0.534 log2 normalized intensity
GACTATTTTATTTTCCCCCTTTGAAGTCTGGCCTAGGGAGATTAGAGTATCGGTCGA	3.2 log2 normalized intensity
CCTCCTGCTTAGCGGCCTTCCCCTTTTTCTGCCTAGGGAGATTAGAGTATCGGTCGA	1.99 log2 normalized intensity
ATTCCCCGACTCCTGGGTGTGAGATAAGGCGCCTAGGGAGATTAGAGTATCGGTCGA	0.0557 log2 normalized intensity
TGGTGCTATCTTTGCTCACTGTAACCTTTGGCCTAGGGAGATTAGAGTATCGGTCGA	4.34 log2 normalized intensity
TTTCTGCTCTCAACTAGAGATAAACTTTTGGCCTAGGGAGATTAGAGTATCGGTCGA	0.481 log2 normalized intensity
ATGGGATGACCTTTGAGCAATAGGAAATGGGCCTAGGGAGATTAGAGTATCGGTCGA	4.79 log2 normalized intensity
GAGGTTCCTGGAACTCTGACCTTTGCCCCCGCCTAGGGAGATTAGAGTATCGGTCGA	10.3 log2 normalized intensity
CCTCAGTGTGGGACTTTGGTCTGCTGAGTCGCCTAGGGAGATTAGAGTATCGGTCGA	3.95 log2 normalized intensity
TGACCTTTGCCTCATTCTTATTGCCTCATGGCCTAGGGAGATTAGAGTATCGGTCGA	4.2 log2 normalized intensity
TAAGTCACTGGGCTGATGACCTTTGACTGAGCCTAGGGAGATTAGAGTATCGGTCGA	7.85 log2 normalized intensity
TGTTTTTTGCCCTTTGTACCCACACACACCGCCTAGGGAGATTAGAGTATCGGTCGA	7.36 log2 normalized intensity

Sequence	binding signal
AAGGGTCAATGTGATCAGGTGTGGGCATTAGCCTAGGGAGATTAGAGTATCGGTCGA	1.3 log2 normalized intensity
CAACCCATCCAACTCCTTGAGAAGTACAACGCCTAGGGAGATTAGAGTATCGGTCGA	-0.809 log2 normalized intensity
GCTGGGTCAAAGTGTATGCATATTTTAAGTGCCTAGGGAGATTAGAGTATCGGTCGA	2.27 log2 normalized intensity
TCCCTTTGATATTTATCAAGATGAACTTTGGCCTAGGGAGATTAGAGTATCGGTCGA	5.51 log2 normalized intensity
TTGTCCTTAGACAGTAACCCTTGAGCTCTGGCCTAGGGAGATTAGAGTATCGGTCGA	3.73 log2 normalized intensity
GGAATGTCTGACCAACCTGTCCAAAGGTCAGCCTAGGGAGATTAGAGTATCGGTCGA	8.5 log2 normalized intensity
ACAAGGAGTCTCCACTATGACCTGTGCTTTGCCTAGGGAGATTAGAGTATCGGTCGA	2.18 log2 normalized intensity
AGGAGGCACTGATAAGCGTATTTCAACCTTGCCTAGGGAGATTAGAGTATCGGTCGA	0.651 log2 normalized intensity
TTTTGATCAAGGAGGACTTTGGAATGGCAGGCCTAGGGAGATTAGAGTATCGGTCGA	4.79 log2 normalized intensity
CTTTGGACTTTCAAAAGTTAAGGTCAAGACGCCTAGGGAGATTAGAGTATCGGTCGA	2.78 log2 normalized intensity
TTATATCAGAGGAATGTCTGACCAACCTGTGCCTAGGGAGATTAGAGTATCGGTCGA	0.807 log2 normalized intensity
TGATAAGATTTATCTCTCCAAGGTACTGTGGCCTAGGGAGATTAGAGTATCGGTCGA	0.189 log2 normalized intensity
AAGCTCTGGAGTCCAAAGGTCAGCAAGCCTGCCTAGGGAGATTAGAGTATCGGTCGA	8.14 log2 normalized intensity
AATTTGAACCAAGATCTGTGAAAGAAAAGTGCCTAGGGAGATTAGAGTATCGGTCGA	-0.147 log2 normalized intensity
GCCACATCCCCCACACCGAGATAGTAGAGAGCCTAGGGAGATTAGAGTATCGGTCGA	3.27 log2 normalized intensity
ACAGGGAAAGTATGGGTCAGCCCTGCCATCGCCTAGGGAGATTAGAGTATCGGTCGA	-0.943 log2 normalized intensity
TATCCAATAAAACACTATCTTCTTTCAGTGGCCTAGGGAGATTAGAGTATCGGTCGA	0.405 log2 normalized intensity
TGAACTTTGAACACCTCTTCTTTCTTCTCTGCCTAGGGAGATTAGAGTATCGGTCGA	4.71 log2 normalized intensity
CAGAGGACAGGTTTCCTGAGTTACAGATAAGCCTAGGGAGATTAGAGTATCGGTCGA	-0.778 log2 normalized intensity
TGGCTGGCGGCTAGTGTACAGGTGACCTTTGCCTAGGGAGATTAGAGTATCGGTCGA	7.84 log2 normalized intensity
AGGTGTAACCTGCTCTCTCATGCCCTTTGCGCCTAGGGAGATTAGAGTATCGGTCGA	4.81 log2 normalized intensity
